Assay outcomes as filed in PubChem.
Pf growth 48h – P. falciparum growth inhibition at 48 hours (one generation); AID 504832; P. falciparum luciferase growth in erythrocytes, 48 h; Potency, µM (highest dose often 28.7 µM), inactives show at the highest dose activity change, negative = inhibition, most hits filed as inhibitors; actives 5.9% (n = 310,000); note: potency is the fitted concentration of half-maximal effect; % is set by controls: 0 for no effect and ±100 for the full control effect
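Parasite viability was followed by luminescence of a genomically integrated firefly luciferase. Cultures held 0.1% parasitemia at 2% hematocrit (final), incubated under 5% CO2 at 37 C.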
Cycloheximide cs – affects cycloheximide protein synthesis inhibition readout, counter-screen; max response, %; cell reporter, cycloheximide protein synthesis inhibition counterscreen; actives 12% (n = 300,000); AID 2314; in the data active = max response mostly above about 13%, no sharp cut-off; inactive = mostly below about 14%; note: read at 38.3 µM for the half of the compounds with a filed dose; 0% is about no effect
Pf growth 96h – P. falciparum growth inhibition at 96 hour, primary screen for plastid delayed-death inhibitors; P. falciparum luciferase reporter growth, 96 h; Potency, µM (highest dose often 28.7 µM), without a hit: top-dose activity change, negative = inhibition, actives largely listed as inhibitors; actives 6.9% (n = 320,000); AID 504834; note: potency is the fitted concentration of half-maximal effect; % is set by controls: 0 for no effect and ±100 for the full control effect
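Plates of compound plus infected erythrocytes (2% hematocrit, 0.05% parasitemia final) incubate 96 hours, 37 C, 5% CO2. Detection reagent added; reduced luminescence from the parasites' luciferase reporter flags inhibition.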
Marburg entry inh – inhibitors of Marburg virus binding or cell entry; actives 1.8% (n = 300,000); Marburg virus pseudotyped entry inhibition, cell reporter; AID 540276; Potency, µM (highest dose often 37.8 µM), without a hit: at the top dose activity change, negative = inhibition, most hits filed as inhibitors; calls by dose curve; tested in HEK293 cells; note: potency is the fitted concentration of half-maximal effect; % is set by controls: 0 for no effect and ±100 for the full control effect
Shiga toxin inh – inhibitors of Shiga toxin in Vero cells; Vero cells, Shiga toxin protein synthesis inhibition reporter; inhibition, % at 38.7 µM; actives 9.2% (n = 290,000); in the data active = inhibition mostly above about 28%, no sharp cut-off; inactive = mostly below about 43%; note: 0% is about no effect
LASV entry inh – inhibitors of Lassa virus binding or cell entry | Lassa virus pseudotype entry inhibition, cell reporter | Potency, µM (doses to about 37.9 µM), inactives show at the highest dose activity change, negative = inhibition, usual class: inhibitors | actives 1.2% (n = 300,000) | AID 540256; calls by dose curve; tested in HEK293 cells; note: potency is the fitted concentration of half-maximal effect; % is set by controls: 0 for no effect and ±100 for the full control effect; nearly all actives have a fitted effect of over 50% in size
Starred values were filed as active, the others as inactive; [ ] = remark or other dose. Only some compounds are listed: those with a hit (about 19% of all), similar ones and a draw of the others. Unless noted, calls come from the whole dose curve; as a rule, active = well fitted inhibition curve with a large enough effect; inconclusive = small, poorly fitted or top-dose-only effect, or another doubt; inactive = no such curve, though single readings can be large or run the other way.

How did COc1ccc(S(=O)(=O)N2CCN(S(=O)(=O)c3c(F)cccc3F)CC2)cc1 do in these assays?
Pf growth 48h: inconclusive; Cycloheximide cs: 10; Pf growth 96h: inconclusive; Shiga toxin inh: 4

Results for Cc1ccc(C)n1-c1ccc(C(=O)/C=C/N(C)C)cc1 ?
Pf growth 48h: inconclusive; Cycloheximide cs: 16; Pf growth 96h: 15µM*; Marburg entry inh: -26%[46.1 µM]; Shiga toxin inh: 38; LASV entry inh: inconclusive

What do the screens show for `O=C(CSc1ccccc1)Nc1nc2ccccc2[nH]1`?
Pf growth 48h: 123%; Cycloheximide cs: 28*; Pf growth 96h: 125%; Marburg entry inh: inconclusive; Shiga toxin inh: 84*; LASV entry inh: -16%

What do the screens show for `Cc1ccc(CCNC(=O)C2CC(=O)N(C3CCCCC3)C2)cc1` (stereo not given)?
Pf growth 48h: 8%; Cycloheximide cs: 2; Pf growth 96h: 1.5µM*; Shiga toxin inh: 1

Results for COC(=O)COc1cccc(NC(=O)COc2ccccc2)c1 ?
Pf growth 48h: 15%; Cycloheximide cs: 1; Pf growth 96h: 3%; Marburg entry inh: 8%; Shiga toxin inh: 0; LASV entry inh: -4%

What do the screens show for `CCSc1nnc(Nc2ccccc2)s1`?
Pf growth 48h: 77%; Cycloheximide cs: 34*; Pf growth 96h: -5%[5.75 µM]; Marburg entry inh: inconclusive; Shiga toxin inh: 90*; LASV entry inh: 0%

What do the screens show for `COc1ccccc1CNC(=O)C(CC(C)C)NC(=O)C1CCC(C)CC1` (stereo not given)?
Cycloheximide cs: -2; Pf growth 96h: 13µM*; Marburg entry inh: -13%; Shiga toxin inh: 1; LASV entry inh: 1%

What do the screens show for `CCOC(=O)c1ccc(N2C(=O)c3n[nH]c(C)c3C2c2ccc(OC)cc2OC)cc1` (stereo not given)?
Pf growth 48h: inconclusive; Cycloheximide cs: -2; Pf growth 96h: 12µM*; Marburg entry inh: inconclusive; Shiga toxin inh: -2; LASV entry inh: inconclusive

How did COc1cccc2c1C(=O)c1c(O)c3c(c(O)c1C2=O)C[C@](O)(C(=O)CO)C[C@@H]3O[C@H]1C[C@H](N)[C@@H](O)[C@H](C)O1 do in these assays?
Pf growth 48h: -10%; Pf growth 96h: -10%

What do the screens show for `Cc1sc2ncnc(OCc3nnc(-c4cccs4)o3)c2c1C`?
Pf growth 48h: -24%; Cycloheximide cs: 28; Pf growth 96h: -45%; Marburg entry inh: 4%[46.1 µM]; Shiga toxin inh: -4; LASV entry inh: -3%

Results for O=C(Cn1c(=O)oc2cc(S(=O)(=O)N3CCCC3)ccc21)N1CCN(c2ccccn2)CC1 ?
Pf growth 48h: -7%; Cycloheximide cs: -2; Pf growth 96h: 12µM*; Marburg entry inh: -8%; Shiga toxin inh: -8

Results for CCCCN(CCCC)c1nn[nH]n1 ?
Marburg entry inh: inconclusive; LASV entry inh: 0%[46.1 µM]

What do the screens show for `COc1ccc(NC(=O)Nc2ccc(F)cc2F)c(C)c1`?
Cycloheximide cs: 35*; Pf growth 96h: inconclusive; Marburg entry inh: inconclusive; Shiga toxin inh: 20; LASV entry inh: -2%

What do the screens show for `Cn1ccnc1SCC(=O)c1ccc(O)cc1`?
Pf growth 48h: 104%; Cycloheximide cs: 26*; Pf growth 96h: 61%; Shiga toxin inh: 37

Results for N#Cc1c(N)sc2c1CCN(CCc1ccccc1)C2 ?
Pf growth 48h: 10µM*; Cycloheximide cs: -2; Pf growth 96h: 79%; Marburg entry inh: 10%; Shiga toxin inh: 11; LASV entry inh: -1%

What do the screens show for `COc1cc2c(cc1OC)CN(C(=O)CN1CCN(S(=O)(=O)c3ccccc3Br)CC1)CC2`?
Pf growth 48h: inconclusive; Cycloheximide cs: 17*; Pf growth 96h: 11%; Shiga toxin inh: 69*

Results for CC(C)CCOCC(=O)Nc1cccc(C(=O)O)c1 ?
Pf growth 48h: 272%; Cycloheximide cs: 105*; Pf growth 96h: 196%; Marburg entry inh: inconclusive; Shiga toxin inh: 120*; LASV entry inh: inconclusive

Results for Cc1ccc(-c2nc(C)c(CCNC(=O)c3ccco3)s2)cc1 ?
LASV entry inh: 6%[46.1 µM]

How did COc1ccc(NC(=S)N(CCN(C)C)Cc2cccs2)cc1 do in these assays?
Pf growth 48h: 8%; Cycloheximide cs: -1; Pf growth 96h: inconclusive; Marburg entry inh: -28%[46.1 µM]; Shiga toxin inh: -21; LASV entry inh: 1%

Results for COc1ccc(OC(=O)N2CCOCC2)cc1 ?
Pf growth 48h: 27%; Cycloheximide cs: 2; Pf growth 96h: -15%; Shiga toxin inh: 1

Results for CCCCN(Cc1ccccc1)c1ncnc2nc[nH]c12 ?
Pf growth 48h: 18%; Cycloheximide cs: 36*; Pf growth 96h: 76%; Marburg entry inh: inconclusive; Shiga toxin inh: 31*; LASV entry inh: 3%

What do the screens show for `COc1ccccc1NS(=O)(=O)c1cc(NC(=O)CCc2nc3ccccc3c(=O)[nH]2)ccc1C`?
Pf growth 48h: inconclusive; Pf growth 96h: 10µM*; Marburg entry inh: -26%; LASV entry inh: -5%

Results for O=C(N/N=C/c1cccnc1)c1cccs1 ?
Pf growth 48h: 9%; Cycloheximide cs: 38*; Pf growth 96h: -15%; Marburg entry inh: 20%[46.1 µM]; Shiga toxin inh: 75*; LASV entry inh: 17%[46.1 µM]

What do the screens show for `O=Nc1c(O)[nH]c2ccc(Cl)cc12`?
Pf growth 48h: 10%; Cycloheximide cs: -2; Pf growth 96h: 24%; Shiga toxin inh: 4

Results for COc1ccc(OC)c(C2Nc3ccccc3NC3=C2C(=O)CC(C)(C)C3)c1 (stereo not given) ?
Pf growth 48h: 19%; Cycloheximide cs: 19*; Pf growth 96h: 4.1µM*; Shiga toxin inh: 33

What do the screens show for `Cc1ccc(/C=N\NC(=O)c2cncc(Br)c2)o1`?
Pf growth 48h: 29%; Cycloheximide cs: -2; Pf growth 96h: 15%; Marburg entry inh: 5%; Shiga toxin inh: 14; LASV entry inh: 4%

What do the screens show for `CC12CCCCC1(O)[N+](=O)C1=C(CCCC1)N2[O-]` (stereo not given)?
Pf growth 48h: 10%; Cycloheximide cs: 15*; Pf growth 96h: 4.1µM*; Marburg entry inh: inconclusive; Shiga toxin inh: 86; LASV entry inh: 1%

Results for COc1ccc(C2Nc3ccccc3C(=O)N2Cc2ccccc2)cc1COc1ccccn1 (stereo not given) ?
Pf growth 48h: inconclusive; Cycloheximide cs: -4; Pf growth 96h: inconclusive; Marburg entry inh: -16%; Shiga toxin inh: -13; LASV entry inh: inconclusive

What do the screens show for `CCN(C(=O)COC(=O)/C=C/c1ccco1)c1c(N)n(Cc2ccccc2)c(=O)[nH]c1=O`?
Pf growth 48h: -23%; Pf growth 96h: -26%
